Data on 15 molecules can be found in PMC12864922, “TDP-43 directly inhibits mRNA accumulation in neurites through modulation of mRNA stability”.

In all, about 9,900 sequences were measured (“r (bound/input frequency ratio)”: median about 0.7, highest 2% from about 6.5 on). For the sample, the highest values were picked, then their nearest neighbours and some sequences at random.

B1: ENSMUSG00000032194.294|Kank2 (ssRNA)
RNA: GGGAGUUCUACAGUCCGACGAUCGCUUCGAUAUCCGCAUGCUAAUGGAUGAGAAACUGGGUUGGCUGGUGGGUAGAUGUCAUGAUGGAGUCUUUGCACGUGUAUGAAACAGAAAACCAAACUUCAGGACAGACAGCUGCUGGUGUCUCUGGAUGCUCACAGCCUAGGGCACAUUUGAAAGGUCGUGCUCUGAGCUGAGCCCUGAGUUCCAGCCUUGUAGCCAGCAAGGGAGUUUAUUUAAGGUUCUGGAAGCAUCAGCUAUGACCCAAAGCACACGCUCCUCAGAAAAGCCCCUGUUUCUGUCCUCUUGCGGUCGCACUAGUGUGGAAUUCUCGGGUGUCAAGG
B2: ENSMUSG00000042529.84|Kcnj12 (ssRNA)
RNA: GGGAGUUCUACAGUCCGACGAUCGCUUCGAUAUCCGCAUGCUACCCCACAAAACACAAGAAAACAUUAACAGGUGGUUCAAUUUUUAAAAUUCCUGGUGUGGGGACAGUUGGAAUUCUACUCAGCGCUGCCAGGCAAGCAGCUGGACGGAGAACCCUGAGGGUUCUCAGAGGUCUGUUUUCUCCCUCACGUGGGCCAGGGCCUUAAGCGAGUUGUCAUGCUUAAGGAUGAAUCAGGCUGCUUGUGACCAUGUUAACGAUUCUAAUAAAGUGUCUGGAUGUCUCUUGGGGGUGGGGCCCACUAGCUCUUGCGGUCGCACUAGUGUGGAAUUCUCGGGUGUCAAGG
B3: ENSMUSG00000061578.34|Ksr2|40:50;139:145;150:154 (ssRNA)
RNA: GGGAGUUCUACAGUCCGACGAUCGCUUCGAUAUCCGCAUGCUACCACUCAACUAGGACCAAACUGGGCCAGAGAGGGUCCCAACACACCACACAAGGAGCCACAGACUGAGCACACCACCUCGGACUGUGGAGACCAAGACACAUGCCCAGUGGGCAGACUCAGACUCACACGCUGGACCACACACACCGCAACACACUACACAUGGACAGGGCCAACUGCUAUCCUUCUGCCUGGACGAGCCAGCUGUGGAGUGUCCCAGCUGUGCUAUCCUGGAACACAGAACCAGGAUGGAACCAGAAACCUCUUGCGGUCGCACUAGUGUGGAAUUCUCGGGUGUCAAGG
B4: ENSMUSG00000061578.47|Ksr2|61:67;72:76 (ssRNA)
RNA: GGGAGUUCUACAGUCCGACGAUCGCUUCGAUAUCCGCAUGCUACGGACUGUGGAGACCAAGACACAUGCCCAGUGGGCAGACUCAGACUCACACGCUGGACCACACACACCGCAACACACUACACAUGGACAGGGCCAACUGCUAUCCUUCUGCCUGGACGAGCCAGCUGUGGAGUGUCCCAGCUGUGCUAUCCUGGAACACAGAACCAGGAUGGAACCAGAAACAAUACACCUGCUCCGUUGUCAAGGCUUCUAGGCCAAGGUCAGGGUAGGGAGGUGGGGUGGGUUAAACUUGCAAACAUCCUCUUGCGGUCGCACUAGUGUGGAAUUCUCGGGUGUCAAGG
B5: ENSMUSG00000035202.92|Lars2 (ssRNA)
RNA: GGGAGUUCUACAGUCCGACGAUCGCUUCGAUAUCCGCAUGCUAUUUUACCCUACUGAUGAUGUGUUGUUGCCAUGGUAAUCCUGCUCAGUACGAGAGGAACCGCAGCUAGCUUGUGUCUCCAGUGUCUUUUACCAUCACAGGCCCUGGCUCUGUGCUACCUCCCUAGAAUACCUGUGGUUCAUCACCUUCAGCUCACACUCCAUUCAGACAAUGCUCACUUAGGCCUACAAGCAAGGGAGAGGCUUAAGCACAAGGUCUUUAAGCUUGAUACUGUGCCUGGUCUCAAUGCCUAGAAAUUCCAACUCUUGCGGUCGCACUAGUGUGGAAUUCUCGGGUGUCAAGG
B6: ENSMUSG00000004113.188|Cacna1b (ssRNA)
RNA: GGGAGUUCUACAGUCCGACGAUCGCUUCGAUAUCCGCAUGCUAGCAAUGUUCCUGUAUGUUUCUACCCUGCCUGGGAUGUCCCCAAUGACCCUGGCUCCUCUGCUCAACCAAGUGCCUGAUCUCUGGCUCUGAGCAUCGUGGAUGAGGUACGGCCUCAGGAAGCAUCGGGUGGAUUGGGUGGGAGCUGCUCAGAGCAGCACGGGGGCUUGUGUCUUAGGGACAUUGACAGUGUCCAUCAGCAUGUCAGAGAAGCAGCUGUAGUGCCCGUGUUUCUCCCUGAGUCAUGGGUUCUGAAGAAGCCACUCUUGCGGUCGCACUAGUGUGGAAUUCUCGGGUGUCAAGG
B7: ENSMUSG00000058297.291|Spock2 (ssRNA)
RNA: GGGAGUUCUACAGUCCGACGAUCGCUUCGAUAUCCGCAUGCUAAGAGAGAGAGAGAAAGAGAGAGAGAAUGAGAGAGAAUGAGAGAGAGAAUACCCGAGGGCCACCCUGAUGCCCAGGAAGAGUGAGGGCAGCCCCCUGUGUGGUGGAAGAGGCUGGGCAGCUAGCUACUGGGGACCUUGUGCUGAGGCUUCCAGGACAAAGCCCCAGUCUGGCUCUCCCCCAGCCUCUCAGGGGCACUGGCUGGUCACAUCCACUGAGUAUUGAUCGGUUGGACUUUAGGGAAGAGCCUCCUCCUUCCCAUUCUCUUGCGGUCGCACUAGUGUGGAAUUCUCGGGUGUCAAGG
B8: ENSMUSG00000061578.131|Ksr2 (ssRNA)
RNA: GGGAGUUCUACAGUCCGACGAUCGCUUCGAUAUCCGCAUGCUAACCAGUUCACCAUCAUUCAUGGCUUCCCCCAAAGUCCCGAGUCCUGAGAACCGGGGCUGUGGCAAGAGAGUUCUGGUGUGUUCUCUCUGUGGGGCUAGCAAUGCCGGGGUUAAGUUCUCCCUCGGUGAUGGAGACGGUCCUGGGUAUGCAUGAUGGGUUACAUGGGUGUGUGUGUGUGUGUAACUGUUUACAAUGGUCUCCCUGCCUCUCACGGGCUGUGUUCCAGGAGAAUGCACAUAGAGAGGUUCUGUGGUCUCUGCCUCUUGCGGUCGCACUAGUGUGGAAUUCUCGGGUGUCAAGG
B9: ENSMUSG00000058297.288|Spock2 (ssRNA)
RNA: GGGAGUUCUACAGUCCGACGAUCGCUUCGAUAUCCGCAUGCUAAGAGAGAGAGAGAGAGAGAGAGAGAGAGAGAAAGAGAGAGAGAAUGAGAGAGAAUGAGAGAGAGAAUACCCGAGGGCCACCCUGAUGCCCAGGAAGAGUGAGGGCAGCCCCCUGUGUGGUGGAAGAGGCUGGGCAGCUAGCUACUGGGGACCUUGUGCUGAGGCUUCCAGGACAAAGCCCCAGUCUGGCUCUCCCCCAGCCUCUCAGGGGCACUGGCUGGUCACAUCCACUGAGUAUUGAUCGGUUGGACUUUAGGGAAGCUCUUGCGGUCGCACUAGUGUGGAAUUCUCGGGUGUCAAGG
B10: ENSMUSG00000061578.130|Ksr2 (ssRNA)
RNA: GGGAGUUCUACAGUCCGACGAUCGCUUCGAUAUCCGCAUGCUAACCUUUACCAGUUCACCAUCAUUCAUGGCUUCCCCCAAAGUCCCGAGUCCUGAGAACCGGGGCUGUGGCAAGAGAGUUCUGGUGUGUUCUCUCUGUGGGGCUAGCAAUGCCGGGGUUAAGUUCUCCCUCGGUGAUGGAGACGGUCCUGGGUAUGCAUGAUGGGUUACAUGGGUGUGUGUGUGUGUGUAACUGUUUACAAUGGUCUCCCUGCCUCUCACGGGCUGUGUUCCAGGAGAAUGCACAUAGAGAGGUUCUGUGGUCUCUUGCGGUCGCACUAGUGUGGAAUUCUCGGGUGUCAAGG
B11: ENSMUSG00000058297.297|Spock2 (ssRNA)
RNA: GGGAGUUCUACAGUCCGACGAUCGCUUCGAUAUCCGCAUGCUAUGAGAGAGAGAAUACCCGAGGGCCACCCUGAUGCCCAGGAAGAGUGAGGGCAGCCCCCUGUGUGGUGGAAGAGGCUGGGCAGCUAGCUACUGGGGACCUUGUGCUGAGGCUUCCAGGACAAAGCCCCAGUCUGGCUCUCCCCCAGCCUCUCAGGGGCACUGGCUGGUCACAUCCACUGAGUAUUGAUCGGUUGGACUUUAGGGAAGAGCCUCCUCCUUCCCAUUCCUUUCUGCCACCCUGGAAUGGCCACCUUAAUCGUCCUCUUGCGGUCGCACUAGUGUGGAAUUCUCGGGUGUCAAGG
B12: ENSMUSG00000061578.129|Ksr2 (ssRNA)
RNA: GGGAGUUCUACAGUCCGACGAUCGCUUCGAUAUCCGCAUGCUAGGUGUGACCUUUACCAGUUCACCAUCAUUCAUGGCUUCCCCCAAAGUCCCGAGUCCUGAGAACCGGGGCUGUGGCAAGAGAGUUCUGGUGUGUUCUCUCUGUGGGGCUAGCAAUGCCGGGGUUAAGUUCUCCCUCGGUGAUGGAGACGGUCCUGGGUAUGCAUGAUGGGUUACAUGGGUGUGUGUGUGUGUGUAACUGUUUACAAUGGUCUCCCUGCCUCUCACGGGCUGUGUUCCAGGAGAAUGCACAUAGAGAGGUUCCUCUUGCGGUCGCACUAGUGUGGAAUUCUCGGGUGUCAAGG
B13: ENSMUSG00000058297.298|Spock2 (ssRNA)
RNA: GGGAGUUCUACAGUCCGACGAUCGCUUCGAUAUCCGCAUGCUAAGAGAAUACCCGAGGGCCACCCUGAUGCCCAGGAAGAGUGAGGGCAGCCCCCUGUGUGGUGGAAGAGGCUGGGCAGCUAGCUACUGGGGACCUUGUGCUGAGGCUUCCAGGACAAAGCCCCAGUCUGGCUCUCCCCCAGCCUCUCAGGGGCACUGGCUGGUCACAUCCACUGAGUAUUGAUCGGUUGGACUUUAGGGAAGAGCCUCCUCCUUCCCAUUCCUUUCUGCCACCCUGGAAUGGCCACCUUAAUCGUCAUCUCCCUCUUGCGGUCGCACUAGUGUGGAAUUCUCGGGUGUCAAGG
B14: ENSMUSG00000058297.286|Spock2 (ssRNA)
RNA: GGGAGUUCUACAGUCCGACGAUCGCUUCGAUAUCCGCAUGCUAUGUGUGAGAGAGAGAGAGAGAGAGAGAGAGAGAGAGAGAGAGAAAGAGAGAGAGAAUGAGAGAGAAUGAGAGAGAGAAUACCCGAGGGCCACCCUGAUGCCCAGGAAGAGUGAGGGCAGCCCCCUGUGUGGUGGAAGAGGCUGGGCAGCUAGCUACUGGGGACCUUGUGCUGAGGCUUCCAGGACAAAGCCCCAGUCUGGCUCUCCCCCAGCCUCUCAGGGGCACUGGCUGGUCACAUCCACUGAGUAUUGAUCGGUUGGCUCUUGCGGUCGCACUAGUGUGGAAUUCUCGGGUGUCAAGG
B15: ENSMUSG00000058297.285|Spock2 (ssRNA)
RNA: GGGAGUUCUACAGUCCGACGAUCGCUUCGAUAUCCGCAUGCUAUGUGUGUGUGUGAGAGAGAGAGAGAGAGAGAGAGAGAGAGAGAGAGAGAAAGAGAGAGAGAAUGAGAGAGAAUGAGAGAGAGAAUACCCGAGGGCCACCCUGAUGCCCAGGAAGAGUGAGGGCAGCCCCCUGUGUGGUGGAAGAGGCUGGGCAGCUAGCUACUGGGGACCUUGUGCUGAGGCUUCCAGGACAAAGCCCCAGUCUGGCUCUCCCCCAGCCUCUCAGGGGCACUGGCUGGUCACAUCCACUGAGUAUUGAUCCUCUUGCGGUCGCACUAGUGUGGAAUUCUCGGGUGUCAAGG

The target of this assay is TDP-43 (Homo sapiens, UniProt Q13148 1-414). The assay is described as follows: RNA Bind-n-Seq with designed 260-mer pool; 25 mM Tris-HCl, 150 mM KCl, 3 mM MgCl2, BSA (printed 500 mg/mL), 20 units/mL SUPERase IN; pH not stated; 500 nM RNA pool, 1 h, 4 C; TDP-43 5, 50, 500 nM; high values mean tight binding. Conditions: protein: recombinant; tags: SBP (GST cleaved off with PreScission; pGEX-GST-SBP). The procedure, abridged: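 Duplicate measurements used two independent batches of recombinant SBP-tagged TDP-43, which was captured on streptavidin beads at 5, 50 or 500 nM. The beads were incubated with 500 nM of an in vitro-transcribed 260-nt 3′ UTR oligo pool for 1 h at 4 °C in 25 mM Tris-HCl, 150 mM KCl, 3 mM MgCl2, BSA and SUPERase IN. After washing, biotin elution, reverse transcription, PCR amplification and sequencing, binding was expressed as R: each oligo's normalized read abundance in the bound sample over its abundance in input.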
Sequence of TDP-43 (Q13148 whole entry): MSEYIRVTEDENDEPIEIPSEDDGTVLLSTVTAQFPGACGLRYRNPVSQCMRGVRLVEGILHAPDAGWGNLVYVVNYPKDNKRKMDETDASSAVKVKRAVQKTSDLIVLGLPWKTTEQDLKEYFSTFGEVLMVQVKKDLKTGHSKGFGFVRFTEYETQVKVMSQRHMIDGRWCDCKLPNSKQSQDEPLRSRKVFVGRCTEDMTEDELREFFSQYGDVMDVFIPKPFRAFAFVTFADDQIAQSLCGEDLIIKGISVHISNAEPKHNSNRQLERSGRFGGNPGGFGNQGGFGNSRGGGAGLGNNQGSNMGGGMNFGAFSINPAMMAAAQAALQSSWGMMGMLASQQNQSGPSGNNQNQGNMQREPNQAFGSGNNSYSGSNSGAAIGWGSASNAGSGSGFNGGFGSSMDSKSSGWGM
Consider B1, for which the binding signal was 0.914 R (bound/input frequency ratio).
Next, B2: 1.71 R (bound/input frequency ratio).
On to B3, for which the binding signal is 1.07 R (bound/input frequency ratio).
For B4, the binding signal was 0.292 R (bound/input frequency ratio).
For B5 the value was 0.689 R (bound/input frequency ratio).
For B6 the value was 0.976 R (bound/input frequency ratio).
Regarding B7, the binding signal was 8.35 R (bound/input frequency ratio).
With B8, the binding signal was 3.31 R (bound/input frequency ratio).
Next, B9: 7.62 R (bound/input frequency ratio); B10: 6.59 R (bound/input frequency ratio); B11: 4.65 R (bound/input frequency ratio).
For B12 the value was 4.45 R (bound/input frequency ratio).
Next, B13: 3.7 R (bound/input frequency ratio).
For the molecule B14, the binding signal was 6.3 R (bound/input frequency ratio).
As to B15, the binding signal is 7.21 R (bound/input frequency ratio).
